Hits are enriched below; roughly 0.81% of the tested compounds scored in any of these assays.
TRHR PAM: allosteric enhancers of human TRH receptor; P34981; TRHR cells, fluo-8 calcium fluorescence, EC20 TRH enhancement; enhancement, % at 2 µM; 0.66% of 360,000 active; AID 493056; in the data active = enhancement above about 30%; note: 0% is about no effect
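Enhancer read-out: after compound pinning and an initial kinetic agonist-mode read, an EC20 of TRH (10 nM final) was injected and fluo-8 calcium signal (Ex 480/Em 530) followed at 1 s/cycle for 100 cycles in TRHR-expressing cells.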
TRPML1 agonist: human mucolipin-1 channel agonism; TRPML1-expressing cells, Ca2+ dye fluorescence, FDSS; AID 624414; Q9GZU1; activation, % (concentration not given with the values); 0.12% of 410,000 active; in the data active = activation above about 50%; inconclusive = mostly about 30% to 49%; note: 0% is about no effect
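In this qHTS format, compounds were pin-transferred onto Ca8-dye-loaded TRPML1-DL cells induced with Tet overnight, and intracellular Ca2+ fluorescence was recorded kinetically for 110 s after a 10 s baseline. A subsequent 4uM final 54-4 (EC80) addition followed by a second 110 s read served as the antagonist phase.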
TSG101-PTAP inh: blocks PTAP/TSG101 interaction to inhibit HIV-1 budding; Q99816; Fluorescence polarization, FITC-PTAP peptide / Tsg101 binding; Potency, µM (top dose mostly 115 µM), without a hit: at the highest dose activity change, negative = inhibition, actives largely listed as inhibitors; 340,000 tested, under 10 active; AID 493005; active = well fitted inhibition curve with a large enough effect in the main read-out, with a control signal flat, not every such curve was filed as active; inconclusive = small, poorly fitted or top-dose-only effect, or effect the other way, or a change in a side signal; inactive = no such curve, though single readings can be large or run the other way; note: potency is the fitted concentration of half-maximal effect; % of control where 0% means no effect
Target sequence (Q99816 whole entry, looked up): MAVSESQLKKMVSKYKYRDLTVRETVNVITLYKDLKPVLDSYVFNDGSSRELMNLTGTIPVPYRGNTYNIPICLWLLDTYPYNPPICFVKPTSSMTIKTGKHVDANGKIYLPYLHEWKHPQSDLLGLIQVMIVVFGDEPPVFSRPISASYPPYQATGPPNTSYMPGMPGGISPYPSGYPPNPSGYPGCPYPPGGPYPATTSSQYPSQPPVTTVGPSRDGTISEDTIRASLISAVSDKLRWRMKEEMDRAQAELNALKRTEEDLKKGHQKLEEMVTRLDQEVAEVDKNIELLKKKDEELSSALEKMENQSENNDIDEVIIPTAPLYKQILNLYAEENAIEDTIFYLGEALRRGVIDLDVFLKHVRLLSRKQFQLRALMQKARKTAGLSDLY
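FP read-out: FITC-PTAP peptide, 50 nM final, binding Tsg101 binding domain, 10 uM final; 20 min, r.t.; 10 mM HEPES pH 7.5, 0.15 M NaCl, 0.01% Tween 20, 3 mM EDTA, 0.1 mM TCEP.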
TRPML1 inh: inhibitors of human TRPML1 channel. Q9GZU1. TRPML1-inducible cells, Ca2+ dye fluorescence, FDSS; stronger effect = lower value; inhibition of EC80 agonist-evoked calcium signal. activity change, negative = inhibition, % (concentration not given with the values). 0.02% of 390,000 active. AID 624415; in the data active = activity change below about -50%; inconclusive = between about -30% and that limit;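 note: stimulus is agonist 54-4 at its EC80 concentration; % is set by controls: 0 for no effect and ±100 for the full control effect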
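Tet-induced TRPML1-DL cells loaded with Ca8 no-wash calcium dye were read kinetically on FDSS. Compound addition was followed by EC80 agonist 54-4 (4 uM final); inhibition was read over 110 s.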
TRHR ag: activates the human TRH receptor | P34981 | TRHR cells, calcium flux fluo-8, FDSS agonist mode | activation, % at 2 µM | 0.18% of 360,000 active | AID 493084; in the data active = activation above about 30%; note: 0% is about no effect
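Read-out: compound-evoked intracellular calcium rise in TRHR cells, fluo-8 dye, kinetic FDSS fluorescence at 1 s/cycle following a 10-cycle baseline. Cells cultured overnight before dye loading (30 min–1.5 h, RT).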
* marks the source's active call; other numbers are inactive results; ? = inconclusive; . = not tested or not shown.

SMILES | TRHR PAM | TRPML1 agonist | TSG101-PTAP inh | TRPML1 inh | TRHR ag
Cc1ccc2[nH]c(O)c(N=NC(N)=S)c2c1 | -7 | -1 | -3% | -6 | 0
O=C(N/N=C/c1cc(Br)cc(Br)c1O)c1cccc(N2CCCC2=O)c1 | 8 | 3 | 12% | 23 | 7
COc1cc(OC)c(/C=C/c2c3ccccc3cc[n+]2C)c(OC)c1 | . | 0 | . | . | .
Clc1cccc(/C=N/Nc2ncnc3ccccc23)c1 | 31* | 1 | -7% | 6 | 0
Cc1ccc(-n2ncc3c(NCCCn4ccnc4)ncnc32)cc1 | 31* | 0 | . | -1 | 0
O=C1c2cccc3c(O)ccc(c23)C(=O)N1Cc1ccccc1 | 40* | 97* | ? | 0 | 154*
COc1cc2nc(N3CCCCC3)nc(NC3CCN(C)CC3)c2cc1OC | . | 0 | . | . | .
COc1ccc(CNc2ncc(-c3ccc(F)cc3)n2C)cc1OC | 25 | -1 | -2% | -11 | 1
CC(C)C[C@H]1CN=C(Nc2ccccc2)N1CCc1ccc(F)cc1 | -21 | ? | -6% | 6 | 39*
COc1cc(OC)cc(-c2c(-c3cccs3)c3cc(-c4ccc5[nH]ccc5c4)ccc3n2C)c1 | 40* | 0 | 2% | 12 | 1
O=C(CN1C(=O)c2cccc3cccc1c23)Nc1ccc2c(c1)OCO2 | 31* | 0 | -2% | -4 | -2
C=C1C=C(C)n2ncc(C(=O)Nc3cccc4cnccc34)c2N1 | . | 0 | . | . | .
O=S(=O)(Nc1ccccc1N1CCCCC1)c1ccc(Cl)s1 | -7 | 97* | 2% | -24 | 1
COc1nnc(-c2ccc(N3CCCCC3)c(NC(=O)c3ccc(Cl)cc3)c2)c2ccccc12 | 39* | 2 | . | 2 | -1
O=C(NC(=S)Nc1cccc2cc(O)ccc12)c1ccco1 | 1 | 2 | -3% | -59* | -1
COc1ccc(/C=C2\SC(=S)N(CC3CCCO3)C2=O)cc1 (configuration not stated) | 2 | 1 | 0% | 13 | 1
CC(C)(C)n1ncc2c(=O)n(Cc3ccccc3Cl)cnc21 | . | 2 | . | -1 | .
Cc1ccc(S(=O)(=O)Nc2ncnc3ccccc23)cc1 | 31* | 0 | -1% | 2 | 1
CC(C)(C)OC(=O)NCC(=O)NNC(=O)c1nc2ccccc2[nH]1 | 2 | . | . | . | 1
CC(=O)NC1=CC(=O)c2nonc2C1=O | . | 0 | . | . | .
COc1ccc(C(=O)COc2ncnc3cc(Cl)ccc23)cc1 | 36* | 8 | -3% | 66 | -1
CNCc1nc(-c2ccc[nH]2)c2cc(Cl)ccc2n1 | . | 0 | . | . | .
CCOC(=O)c1cnc(-n2nc(C)cc2C)nc1Nc1ccc2c(c1)OCO2 | 33* | . | . | . | -1
CC(=O)c1cccc(NC(=O)Nc2ccccc2)c1 | -5 | 0 | -5% | 6 | 1
Cc1cc2c(s1)c1cnn(Cc3cc(F)cc(F)c3F)c(=O)c1n2C | -1 | . | . | . | 0
SMILES | TRHR PAM | TRPML1 agonist | TSG101-PTAP inh | TRPML1 inh | TRHR ag
CC1=C(C(=O)OCc2ccccc2)N2C(=O)[C@@H](NC(=O)OCc3ccccc3)[C@H]2SC1 | . | 0 | . | . | .
Cc1ccc(S(=O)(=O)Nc2cc3c(cc2N2CCOCC2)n(C)c(=O)n3C)cc1 | 1 | -1 | . | 5 | 0
COc1ccccc1Cn1c(=O)c2ccccc2n2c(SCC(=O)N3CCCCC3)nnc12 | -6 | 2 | 0% | -61* | 0
CN(C)c1ccc(/C=C/c2ccc3ccccc3[n+]2[O-])cc1 | . | 107* | . | . | .
O=C1/C(=C/c2cccs2)CCC/C1=C\c1cccs1 | 7 | 12 | 0% | -13 | 3
CC1(C)Cc2c(cnn2-c2ccc(F)cc2)C(NC(=O)CCN2CCCCO2)C1 (configuration not stated) | 37* | 0 | -2% | -8 | 0
COc1ccc(NS(=O)(=O)c2cc(NC(=O)c3cc(=O)c4ccccc4o3)ccc2OC)cc1 | 34* | 0 | -2% | 7 | 0
CC(=O)Nc1ccc(S(=O)(=O)NNC(=O)c2cccc(Br)c2)cc1 | 38* | 1 | 1% | 27 | 0
COc1ccc(Cl)c(Cn2cnc3c(cnn3C(C)(C)C)c2=O)c1 | . | 2 | . | -17 | .
CCOC(=O)CC1COc2ccccc2N1C(=O)c1cccc([N+](=O)[O-])c1 (configuration not stated) | 31* | 1 | -6% | -11 | 0
C(=C\c1ccnc2ccccc12)/c1ccc(N(Cc2ccccc2)Cc2ccccc2)cc1 | . | 8 | . | . | .
CN([C@@H](C(=O)OC(C)(C)C)c1ccccc1)S(=O)(=O)c1cccc(S(=O)(=O)N(C)[C@@H](C(=O)OC(C)(C)C)c2ccccc2)c1 | 5 | 71* | -6% | -19 | 0
CCOc1ccc(S(=O)(=O)N2CN(c3cccc(C(C)=O)c3)c3nc4ccccc4nc32)cc1 | . | 64* | 0% | -21 | .
O=C(N/N=C/c1ccccc1)C1CCCN1C(=O)c1cc([N+](=O)[O-])cc([N+](=O)[O-])c1 (configuration not stated) | 19 | 0 | -2% | -5 | 0
Cc1cc2c(cc1C)NC(CC(=O)Nc1cccc(Cl)c1)C(=O)N2 (configuration not stated) | 43* | 2 | . | 1 | 2
Cc1cc2c(s1)c1cnn(Cc3ccc(-c4ccccc4)cc3)c(=O)c1n2C | 1 | . | . | . | 0
CCc1ccc(NC(=O)COC(=O)c2ccccc2OCC(=O)N(C)C)cc1 | . | -1 | . | . | .
COC(=O)c1cc(F)c(S(=O)(=O)N2CCN(S(=O)(=O)c3ccc4c(c3)OCCO4)CC2)cc1F | 1 | . | . | . | 1
Cc1cc2ccccc2c[n+]1C1CCCCC1 | . | 0 | . | . | .
Cc1cc(C)nc(/N=C(\N)Nc2ccc(OCc3ccccc3)cc2)n1 | -3 | 81* | -4% | 5 | 50*
Cc1c(S(=O)(=O)Nc2ccc(Br)cc2)c(=O)n(C)c(=O)n1C | 35* | 0 | -1% | 48 | 0
Cc1[nH]c2ccccc2c1/C=C/c1nccc2ccccc12 | . | 20 | . | . | .
CCN(CCC#N)c1ccc(/C=C/c2ccnc3ccccc23)cc1 | . | 17 | . | . | .
O=C(NCCN1CCOCC1)C(=O)NCC1CCCO1 (configuration not stated) | 34* | 0 | 0% | -6 | 0
C=C1C=C(C(F)F)n2ncc(C(=O)Nc3ccc(Br)cc3C(F)(F)F)c2N1 | . | -1 | . | . | .
Cc1c(F)cccc1NC(=O)CSCC(=O)Nc1ccccc1 | -1 | 1 | -2% | -55* | 0
CCc1cccc2c(C(O)c3c[nH]c4ccccc34)c[nH]c12 (configuration not stated) | . | 12 | . | . | .
COc1ccc(-c2ccc3c(c2)S(=O)(=O)c2cccc(C(=O)NC4CCCCC4)c2C3=O)cc1OC | 1 | 0 | 12% | 8 | 1
CCOC(=O)N1CCN(C(=O)c2cc3cc(Br)ccc3oc2=O)CC1 | 41* | 0 | 0% | 4 | 0

High-throughput results (PubChem BioAssay)
